An excerpt weighted towards active compounds, which were near 28% of everything screened.
CYP2C19 inhib: inhibitors of human CYP2C19; AID 778; P33261; 96,000 tested, 21% active; inhibition, % at 5 µM; CYP2C19 Supersomes, luciferin-H EGE luminescence, 30 min;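 active = CYP2C19 inhibition above a set limit at 5 µM in the primary screen, cut at about 50% in these data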
CYP2C9 inhib: inhibitors of human CYP2C9 | AID 777 | P11712 | 96,000 tested, 20% active | CYP2C9 Supersomes, luciferin-H conversion, luminescence | inhibition, % at 5 µM;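 active = blocking of liver enzyme CYP2C9 beyond about 50% at 5 µM, limit read from the data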
Target sequence (P11712 whole entry, looked up): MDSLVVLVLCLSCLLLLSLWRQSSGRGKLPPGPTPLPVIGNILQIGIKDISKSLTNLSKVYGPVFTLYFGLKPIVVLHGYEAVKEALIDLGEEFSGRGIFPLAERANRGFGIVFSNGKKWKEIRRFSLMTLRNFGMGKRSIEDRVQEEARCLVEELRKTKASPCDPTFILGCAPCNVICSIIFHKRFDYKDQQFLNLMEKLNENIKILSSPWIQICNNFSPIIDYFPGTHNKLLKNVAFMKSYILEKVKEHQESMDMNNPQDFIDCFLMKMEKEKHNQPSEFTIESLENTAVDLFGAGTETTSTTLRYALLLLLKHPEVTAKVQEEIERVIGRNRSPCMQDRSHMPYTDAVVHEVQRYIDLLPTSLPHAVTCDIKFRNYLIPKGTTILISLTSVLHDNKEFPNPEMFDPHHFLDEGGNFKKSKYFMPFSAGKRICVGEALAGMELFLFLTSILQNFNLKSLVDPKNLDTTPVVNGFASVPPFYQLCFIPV
Mac1 fbg inh: inhibitors of human CD11b/CD18 binding to fibrinogen | P05107+P11215 | K562 CD11b/CD18 adhesion to fibrinogen, ATPlite luminescence; Mn2+ added to activate the integrin | inhibition, % at 10 µM | 93,000 tested, 0.54% active;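 active = primary inhibition of 50% or more at 10 µM, then 40% or more on retest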
CYP2C19 act: cytochrome P450 2C19 (human) activation. activation factor at 5 µM. recombinant CYP2C19, luciferin-H EGE luminescence; stronger effect = higher value; 0 = fully inhibited enzyme, 1 = untreated enzyme. P33261. 96,000 tested, under 10 active;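 active = activation factor of at least 2 at 5 µM in the primary screen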
CD11b adhes enh: CD11b/CD18-fibrinogen binding enhancement; activation, % at 10 µM; 93,000 tested, 0.07% active; K562 CD11b/CD18 adhesion to fibrinogen, ATPlite luminescence; P05107+P11215;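 active = 10 µM primary screen giving 50% or more activity, confirmed by 40% or more on retest at that dose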
CYP2C9 activ: activators of human CYP2C9. 96,000 tested, 1.4% active. P11712. activation factor at 5 µM. recombinant CYP2C9, luciferin-H conversion, luminescence; stronger effect = higher value; factor 1 = untreated enzyme, 0 = blocked;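 active = activation factor of 2 or more for CYP2C9 at a 5 µM dose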
Of the large screens only hits and unclear results are named; the others gave an inactive call.

CCCN1CCC(N2CCN(c3cccc(C(F)(F)F)c3)CC2)CC1	none
Cc1cccc(Oc2coc3cc(OC(=O)c4cc5ccccc5oc4=O)ccc3c2=O)c1	CD11b adhes enh 53, CYP2C9 activ 2.1
CC(C)CCn1c(Oc2ccccc2Cl)nc2c1c(=O)n(C)c(=O)n2C	CYP2C9 inhib 84.8
O=c1c(-c2ccccc2)[n+]([O-])c2ccccc2n1O	none
COC(=O)c1sc(NC(=O)CSc2nc3cccnc3n2C2CCCCC2)nc1C	CYP2C19 inhib 73, CYP2C9 inhib 84
Cc1cc(-c2cc(-c3ccc(Cl)cc3)nc(N)c2C#N)co1	CYP2C19 inhib 83.0, CYP2C9 inhib 69.0 (no result: Mac1 fbg inh, CD11b adhes enh)
c1ccc(CC2CCN(c3nnnn3-c3ccccc3)CC2)cc1	CYP2C19 inhib 63, CYP2C9 inhib 54
O=C(NCc1csc(-c2ccccc2)n1)c1ccco1	CYP2C19 inhib 84
Cc1c(F)cccc1NC(=O)CSCC(=O)Nc1ccccc1	CYP2C19 inhib 56.0, CYP2C9 inhib 55.9
O=C(c1cc2cc([N+](=O)[O-])ccc2oc1=O)N1CCN(c2ncccn2)CC1	none
CCOCCOC(=O)c1ccc(-n2cncn2)nc1	CYP2C19 inhib 61
CCOC(=O)c1cnc2ccccc2c1Nc1ccc2c(c1)OCCO2	none (no result: CYP2C19 inhib, CYP2C9 inhib, CYP2C19 act, CYP2C9 activ)
CC(C)CC(c1nnnn1C1CCCCC1)N1CCN(c2ncccn2)CC1 (stereo unspecified)	CYP2C19 inhib 88, CYP2C9 inhib 96
COc1cc2c(cc1OC)CN(C(=O)c1ccccc1C(=O)O)CC2	none
COc1cccc(CN(C(=O)Cc2c[nH]c3ccccc23)C(C(=O)NC2CCCCC2)c2cccs2)c1 (stereo unspecified)	CYP2C19 inhib 94.0, CYP2C9 inhib 97.9
CCC(Sc1nc(N)c(NC(=O)c2ccc(OC)c(OC)c2)c(=O)[nH]1)C(=O)OC (stereo unspecified)	none
COC(=O)c1cc(NC(=O)C2COc3ccccc3O2)cc(C(=O)OC)c1 (stereo unspecified)	CYP2C19 inhib 63, CYP2C9 inhib 73
COc1ccc(OC)c(S(=O)(=O)NCCc2ccccc2)c1	CYP2C19 inhib 87, CYP2C9 inhib 69
CSc1nc(C)c2c(n1)N(c1ccc(C(C)C)cc1)CC2	none
Cc1ccccc1NC(=O)Cc1nc(CSc2nnc(C3CCCCC3)n2N)cs1	CYP2C19 inhib 54.6, CYP2C9 inhib 84.3
Cn1c(SCc2c(Cl)cccc2Cl)nnc1-c1cccs1	CYP2C19 inhib 98.1, CYP2C9 inhib 75.7
Cc1nc2ccc(S(=O)(=O)NCC(=O)N3CCc4ccccc4C3)cc2s1	CYP2C19 inhib 66
Cc1ccc(-c2nc3cc(C)ccc3o2)cc1	CYP2C19 inhib 58.9
CN(CC(=O)Nc1cccnc1)S(=O)(=O)c1cc(Cl)ccc1Cl	CYP2C19 inhib 80
CC1(O)c2ccccc2C(=O)N1CCc1ccccc1F (stereo unspecified)	CYP2C19 inhib 96 (no result: Mac1 fbg inh, CD11b adhes enh)
Fc1ccc(/C=N/n2c(-c3cccs3)n[nH]c2=S)cc1	none
COC(=O)c1ccc(Cl)c(NC(=O)CN(c2ccc3c(c2)OCO3)S(C)(=O)=O)c1	CYP2C19 inhib 89.7, CYP2C9 inhib 86.8
O=C(NCC1CCCO1)C1CC(=O)N(C2CCCC2)C1 (stereo unspecified)	none
Clc1ccc(Cc2noc(-c3cccs3)n2)cc1	none
CCOC(=O)CSc1nc2c(cnn2-c2ccc(C)cc2)c(=O)[nH]1	none (no result: Mac1 fbg inh, CD11b adhes enh)
COCc1[nH]nc2c1C(c1ccc(OC)c(OC)c1)C(C#N)=C(N)O2 (stereo unspecified)	none
CCOC(=O)C1CCCN(C(=O)Cn2nc(Cc3cccnc3)c3ccccc3c2=O)C1 (stereo unspecified)	none
O=C(CSc1ncnc2c1oc1ccccc12)OCc1ccccc1	none
CC(C)(C)C1=Nn2c(nnc2-c2ccccn2)SC1	none
CCCc1nnc(N2C(=O)c3cccc4cccc(c34)C2=O)s1	CYP2C9 activ 3
COc1cc2c(cc1OC)C(C(=O)N1CCN(c3ccccc3)CC1)C(c1cccs1)N(C)C2=O (stereo unspecified)	none
CC1(C)CC(=O)C(C=Nc2ccc(O)cc2)=C(O)C1	none
COc1cccc(CNC(=O)C2CCN(S(=O)(=O)c3cccs3)CC2)c1	none
CSc1cccc(NC(=O)CN(c2cccc(C)c2)S(C)(=O)=O)c1	CYP2C19 inhib 72.5, CYP2C9 inhib 62.0
C/C(=N\NC(=O)c1ccccc1)c1ccc(N2CCOCC2)cc1	none
Cn1cccc1CNC(=O)Nc1ccc(Cl)cc1	CYP2C19 inhib 59.3
N#C/C(=C\c1cn(Cc2ccccc2)c2ccccc12)C(=O)NCc1ccco1	none (no result: CYP2C19 inhib, CYP2C9 inhib, CYP2C19 act, CYP2C9 activ)
CC1CCN(C(=O)C2CCN(S(=O)(=O)c3cccc4nonc34)CC2)CC1	none (no result: Mac1 fbg inh, CD11b adhes enh)
COc1ccc(C2CC(C(F)(F)F)n3ncc(C(=O)Nc4cccc(O)c4)c3N2)cc1OC (stereo unspecified)	CYP2C9 inhib 50 (no result: Mac1 fbg inh, CD11b adhes enh)
CCOC(=O)c1cnn(-c2cccc(Cl)c2)c1N	CYP2C19 inhib 62.1
Cc1ccc(C)c(N2CCN(C(=O)C3CCN(c4nc(C)cc(C)n4)CC3)CC2)c1	none
CCC1(c2ccccc2)NC(=O)N(CC(=O)Nc2cccc(C#N)c2)C1=O (stereo unspecified)	CYP2C19 inhib 71
CCCCNC(=O)C1=C(N)C(C(=O)Nc2ccc(C)c(S(=O)(=O)N3CCCCC3)c2)SC1=Nc1ccc(C)cc1C (stereo unspecified)	CYP2C9 inhib 79.3
C/C(NCCCn1ccnc1)=C(\C#N)C(N)=O	none
OCCN(CC(O)COc1ccccc1)CC(O)Cn1ccc2ccccc21 (stereo unspecified)	none (no result: CYP2C19 inhib, CYP2C9 inhib, CYP2C19 act, CYP2C9 activ)
CC1(C)CC(=O)C2=C(C1)OC(N)=C(C#N)C21CCN(Cc2ccccc2)CC1	CYP2C19 inhib 73, CYP2C9 inhib 74
O=C(CSCc1ccc(Cl)cc1)NCC1CCCO1 (stereo unspecified)	none
COc1ccc(-c2nc(SCC(=O)NCc3ccco3)c(-c3ccccc3)[nH]2)cc1OC	CYP2C19 inhib 77.6, CYP2C9 inhib 64.8
Cc1ccc(OCc2nnc(SCC(=O)Nc3ccc4c(c3)OCCO4)n2Cc2ccco2)cc1	CYP2C9 inhib 69.4
O=C(CSc1ccc2c(c1)OCCO2)Nc1ncc(Cl)cc1Cl	CYP2C19 inhib 75.8, CYP2C9 inhib 82.5
O=C(Nc1ccc(Cl)cc1)N1CCSCC1	CYP2C19 inhib 60.5
CCN1CCN(CC(O)COC(C)C)CC1 (stereo unspecified)	none (no result: Mac1 fbg inh, CD11b adhes enh)
CCC1CCCCN1C(=O)C1CC(c2cc(Cl)c(OC)cc2OC)=NO1 (stereo unspecified)	CYP2C19 inhib 71.6
CSc1ccc(CNc2ccccc2)cc1	CYP2C19 inhib 92 (no result: Mac1 fbg inh, CD11b adhes enh)
